Values joined by “and” are separate entries in the source; they are usually repeats but may differ in a detail not shown here. Identical values can stand only once. About 2,000 (36%) of roughly 5,500 compounds were called active. Inconclusive results (about 18%) are left out. Cut-off read from the data, not from the text of the source: active = normalized growth mostly below about 0.91 (no sharp cut-off); inconclusive = no clear call, values can overlap the other calls; inactive = mostly above about 0.92. The list shows a part of the results.
Assay: chemical genetic growth profiling, strain panel (AID 1159580);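 note: tested at 20 µM; growth read once vehicle control cultures reached saturation at 30 °C; 1 = growth at the plate median or of vehicle wells; lower values mean less growth of the strain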
Conditions: S. cerevisiae deletion strains, growth OD

Measured: normalized growth

C[C@]12CCC3c4ccc(O)cc4CCC3C1CC[C@@H]2O (some centres undefined)
inactive: locus YAL013W, strain DEP1, active compounds read low 1.01 | locus YAL021C, strain ccr4, active compounds read low 0.983 | locus YAL026C, strain drs2, active compounds read low 0.943 | locus YAL030W, strain snc1, active compounds read low 1.01 | locus YBL061C, strain skt5, active compounds read low 0.961 | locus YBR009C, strain hhf1, active compounds read low 0.91 | locus YBR023C, strain chs3, active compounds read low 0.992 | locus YBR171W, strain sec66, active compounds read low 1.01 | locus YBR229C, strain ROT2, active compounds read low 1.01 | locus YBR231C, strain swc5, active compounds read low 0.946 | locus YBR279W, strain paf1, active compounds read low 0.993 | locus YCL011C, strain gbp2, active compounds read low 0.988 | locus YCL016C, strain dcc1, active compounds read low 0.975 | locus YCL029C, strain bik1, active compounds read low 0.996 | locus YCL061C, strain MRC1, active compounds read low 0.988 | locus YCL069W, strain vba3, active compounds read low 1.01 | locus YCR088W, strain abp1, active compounds read low 1.03 | locus YDL005C, strain med2, active compounds read low 1.02 | locus YDL035C, strain GPR1, active compounds read low 0.912 | locus YDL040C, strain nat1, active compounds read low 1.02 | locus YDL074C, strain BRE1, active compounds read low 0.882 | locus YDL101C, strain DUN1, active compounds read low 1 | locus YDL185W, strain tfp1, active compounds read low 0.979 | locus YDL192W, strain arf1, active compounds read low 0.958 | locus YDR001C, strain nth1, active compounds read low 1.03 | locus YDR069C, strain doa4, active compounds read low 1 | locus YDR101C, strain arx1, active compounds read low 0.958 | locus YDR150W, strain NUM1, active compounds read low 1.03 | locus YDR159W, strain sac3, active compounds read low 0.954 | locus YDR162C, strain NBP2, active compounds read low 0.987 | locus YDR297W, strain sur2, active compounds read low 0.992 | locus YDR318W, strain mcm21, active compounds read low 0.996 | locus YDR334W, strain swr1, active compounds read low 1.02 | locus YDR335W, strain msn5, active compounds read low 0.985 | locus YDR388W, active compounds read low 0.997 | locus YDR502C, strain sam2, active compounds read low 0.973 | locus YEL003W, strain gim4, active compounds read low 0.921 | locus YEL037C, strain rad23, active compounds read low 1.02 | locus YEL061C, strain CIN8 (second series), active compounds read low 1.01 | locus YEL061C, strain CIN8, active compounds read low 1.02 | locus YER015W, strain faa2, active compounds read low 0.981 | locus YER016W, strain bim1, active compounds read low 0.969 | locus YER110C, active compounds read low 0.989 | locus YER111C, strain swi4, active compounds read low 1.03 | locus YER155C, strain BEM2 (second series), active compounds read low 1.04 | locus YER155C, strain BEM2, active compounds read low 1.03 | locus YER167W, strain BCK2, active compounds read low 1 | locus YFR010W, strain ubp6, active compounds read low 1 | locus YGL078C, strain dbp3, active compounds read low 0.934 | locus YGL086W, strain mad1, active compounds read low 0.953 | locus YGL167C, strain pmr1, active compounds read low 1.01 | locus YGL173C, strain kem1, active compounds read low 0.968 | locus YGL227W, strain vid30, active compounds read low 1.03 | locus YGL240W, strain doc1, active compounds read low 0.96 | locus YGL248W, strain PDE1, active compounds read low 0.981 | locus YGR078C, strain PAC10, active compounds read low 0.967 | locus YGR135W, strain pre9, active compounds read low 0.949 | locus YHR013C, strain ard1, active compounds read low 0.996 | locus YHR027C, strain rpn1, active compounds read low 1.01 | locus YHR030C, strain SLT2, active compounds read low 1.03 and 0.961 | locus YHR079C, strain IRE1 (second series), active compounds read low 1.01 | locus YHR079C, strain IRE1, active compounds read low 0.954 | locus YHR094C, strain hxt1, active compounds read low 1.01 | locus YHR129C, strain ARP1, active compounds read low 1 | locus YHR142W, strain chs7, active compounds read low 0.891 | locus YHR200W, strain rpn10, active compounds read low 1 | locus YIL066C, strain RNR3, active compounds read low 0.955 | locus YIL073C, strain SPO22, active compounds read low 0.936 | locus YIL125W, strain kgd1, active compounds read low 1 | locus YIR030C, strain dcg1, active compounds read low 1 | locus YJL092W, strain hpr5, active compounds read low 1.03 | locus YJL095W, strain BCK1 (second series), active compounds read low 0.997 | locus YJL095W, strain BCK1, active compounds read low 0.978 and 0.961 | locus YJL115W, strain asf1, active compounds read low 1.02 | locus YJL129C, strain trk1, active compounds read low 0.889 | locus YJL134W, strain LCB3, active compounds read low 1.02 | locus YJL154C, strain vps35, active compounds read low 1.02 | locus YJL166W, strain qcr8, active compounds read low 0.971 | locus YJL168C, strain set2, active compounds read low 0.997 | locus YJL187C, strain SWE1 (second series), active compounds read low 0.966 | locus YJL187C, strain SWE1, active compounds read low 1.01 | locus YJR043C, strain POL32, active compounds read low 0.938
active: locus YBR021W, strain FUR4, active compounds read low 0.783 | locus YDR137W, strain rgp1, active compounds read low 0.83 | locus YDR195W, strain ref2 1.27 [resistant] | locus YDR392W, strain spt3, active compounds read low 0.639 | locus YGL253W, strain hxk2, active compounds read low 0.895 | locus YGR252W, strain gcn5, active compounds read low 0.735 | locus YJL164C, strain tpk1, active compounds read low 0.916

Source: PubChem BioAssay AID1159580 (chemical genetic matrix, 2015)
